Data taken from the supplement of paper PMC8728848.
The full list was thinned out, with the strongest signals kept by preference.

Tests used:
Test in all cases: glycan array binding signal (z-score within array); higher = stronger binding
Conditions in all cases: glycan notation: IUPAC condensed, linker removed
[1] = biological target: Fuc(a1-2)Gal(b1-4)[Fuc(a1-3)]GlcNAc(b1-3)Gal(b1-4)[Fuc(a1-3)]GlcNAc
In short: (§1)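 Glycan array data came from 3228 arrays in the Consortium for Functional Glycomics database, and only arrays with an available protein sequence were kept. Glycan names were put into IUPAC-condensed notation, and columns mapping to the same glycan were averaged. The binding signal is a within-array Z-score, averaged across arrays of one protein sequence run at different concentrations or buffers and across linkers. A negative Z-score can be read as non-binding.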

[2] = biological target: Fuc(a1-2)[Gal(a1-3)]Gal(b1-3)GalNAc(b1-3)Gal(a1-4)Gal(b1-4)Glc
In short: as §1

[3] = biological target: Fuc(a1-2)[Gal(a1-3)]Gal(b1-4)GlcNAc(b1-2)Man(a1-3)[Fuc(a1-2)[Gal(a1-3)]Gal(b1-4)GlcNAc(b1-2)Man(a1-6)]Man(b1-4)GlcNAc(b1-4)[Fuc(a1-6)]GlcNAc
In short: as §1

[4] = biological target: Fuc(a1-2)[Gal(a1-3)]Gal(b1-4)GlcNAc(b1-3)GalNAc
In short: as §1

[5] = biological target: Fuc(a1-2)[GalNAc(a1-3)]Gal(b1-3)GlcNAc(b1-2)Man(a1-3)[Fuc(a1-2)[GalNAc(a1-3)]Gal(b1-3)GlcNAc(b1-2)Man(a1-6)]Man(b1-4)GlcNAc(b1-4)[Fuc(a1-6)]GlcNAc
In short: as §1

[6] = biological target: Fuc(a1-2)[GalNAc(a1-3)]Gal(b1-4)GlcNAc(b1-2)Man(a1-3)[Fuc(a1-2)[GalNAc(a1-3)]Gal(b1-4)GlcNAc(b1-2)Man(a1-6)]Man(b1-4)GlcNAc(b1-4)[Fuc(a1-6)]GlcNAc
In short: as §1

[7] = biological target: Fuc(a1-2)[GalNAc(b1-3)]Gal
In short: as §1

Fuc(a1-4)GlcNAc = biological target: Fuc(a1-4)GlcNAc
In short: as §1

Gal(a1-3)Gal = biological target: Gal(a1-3)Gal
In short: as §1

[8] = biological target: Gal(a1-3)Gal(b1-4)GlcNAc(b1-2)Man(a1-3)[Gal(a1-3)Gal(b1-4)GlcNAc(b1-2)Man(a1-6)]Man(b1-4)GlcNAc(b1-4)GlcNAc
In short: as §1

[9] = biological target: Gal(b1-3)GlcNAc(b1-3)Gal(b1-4)GlcNAc(b1-6)[Gal(b1-3)GlcNAc(b1-3)]Gal(b1-4)Glc
In short: as §1

[10] = biological target: Gal(b1-3)GlcNAc(b1-3)Gal(b1-4)[Fuc(a1-3)]GlcNAc
In short: as §1

[11] = biological target: Gal(b1-3)[Fuc(a1-4)]GlcNAc
In short: as §1

[12] = biological target: Gal(b1-4)GlcNAc(b1-2)Man(a1-3)[Gal(b1-4)GlcNAc(b1-2)Man(a1-6)]Man(b1-4)GlcNAc(b1-4)GlcNAc
In short: as §1

[13] = biological target: Gal(b1-4)GlcNAc(b1-3)Gal(b1-4)GlcNAc(b1-2)Man(a1-3)[Gal(b1-4)GlcNAc(b1-3)Gal(b1-4)GlcNAc(b1-2)Man(a1-6)]Man(b1-4)GlcNAc(b1-4)GlcNAc
In short: as §1

[14] = biological target: Gal(b1-4)GlcNAc(b1-3)Gal(b1-4)GlcNAc(b1-2)Man(a1-3)[Gal(b1-4)GlcNAc(b1-3)Gal(b1-4)GlcNAc(b1-2)Man(a1-6)]Man(b1-4)GlcNAc(b1-4)[Fuc(a1-6)]GlcNAc
In short: as §1

[15] = biological target: Gal(b1-4)GlcNAc(b1-3)Gal(b1-4)GlcNAc(b1-3)Gal(b1-4)GlcNAc(b1-2)[Gal(b1-4)GlcNAc(b1-3)Gal(b1-4)GlcNAc(b1-3)Gal(b1-4)GlcNAc(b1-6)]Man(a1-6)[Gal(b1-4)GlcNAc(b1-3)Gal(b1-4)GlcNAc(b1-3)Gal(b1-4)GlcNAc(b1-2)Man(a1-3)]Man(b1-4)GlcNAc(b1-4)[Fuc(a1-6)]GlcNAc
In short: as §1

[16] = biological target: Gal(b1-4)GlcNAc(b1-3)Gal(b1-4)GlcNAc(b1-3)Gal(b1-4)GlcNAc(b1-3)Gal(b1-4)GlcNAc(b1-2)Man(a1-3)[Gal(b1-4)GlcNAc(b1-3)Gal(b1-4)GlcNAc(b1-3)Gal(b1-4)GlcNAc(b1-3)Gal(b1-4)GlcNAc(b1-2)Man(a1-6)]Man(b1-4)GlcNAc(b1-4)[Fuc(a1-6)]GlcNAc
In short: as §1

[17] = biological target: Gal(b1-4)GlcNAc(b1-3)Gal(b1-4)GlcNAc(b1-3)Gal(b1-4)GlcNAc(b1-3)Gal(b1-4)GlcNAc(b1-3)Gal(b1-4)GlcNAc(b1-2)Man(a1-3)[Gal(b1-4)GlcNAc(b1-3)Gal(b1-4)GlcNAc(b1-3)Gal(b1-4)GlcNAc(b1-3)Gal(b1-4)GlcNAc(b1-3)Gal(b1-4)GlcNAc(b1-2)Man(a1-6)]Man(b1-4)GlcNAc(b1-4)GlcNAc
In short: as §1

[18] = biological target: Gal(b1-4)GlcNAc(b1-3)Gal(b1-4)GlcNAc(b1-3)Gal(b1-4)GlcNAc(b1-3)Gal(b1-4)GlcNAc(b1-3)Gal(b1-4)GlcNAc(b1-2)Man(a1-3)[Gal(b1-4)GlcNAc(b1-3)Gal(b1-4)GlcNAc(b1-3)Gal(b1-4)GlcNAc(b1-3)Gal(b1-4)GlcNAc(b1-3)Gal(b1-4)GlcNAc(b1-2)Man(a1-6)]Man(b1-4)GlcNAc(b1-4)[Fuc(a1-6)]GlcNAc
In short: as §1

[19] = biological target: Gal(b1-4)GlcNAc(b1-3)Gal(b1-4)GlcNAc(b1-3)Gal(b1-4)GlcNAc(b1-3)Gal(b1-4)GlcNAc(b1-3)Gal(b1-4)GlcNAc(b1-3)Gal(b1-4)GlcNAc(b1-2)Man(a1-3)[Gal(b1-4)GlcNAc(b1-3)Gal(b1-4)GlcNAc(b1-3)Gal(b1-4)GlcNAc(b1-3)Gal(b1-4)GlcNAc(b1-3)Gal(b1-4)GlcNAc(b1-3)Gal(b1-4)GlcNAc(b1-2)Man(a1-6)]Man(b1-4)GlcNAc(b1-4)GlcNAc
In short: as §1

[20] = biological target: Gal(b1-4)GlcNAc(b1-6)GalNAc
In short: as §1

Gal3S(b1-4)Glc6S = biological target: Gal3S(b1-4)Glc6S
In short: as §1

Gal6S(b1-4)GlcNAc = biological target: Gal6S(b1-4)GlcNAc
In short: as §1

Gal6S(b1-4)GlcNAc6S = biological target: Gal6S(b1-4)GlcNAc6S
In short: as §1

B1: SP15308B-bot-339-22-339 (Bacteroides ovatus) (protein)
chain: NEWEDEQYEQYVSFKAPIASGSDGVTTIYVRYKDNGKVTYQLPIIVSGSTVNSQDRDIHIAVDKDTLKTLNIERFSLYRPELWYTEMEEDKYEFPETVHIPAGSCVELLNIDFNLQDIDMLEKWVLPLTIVDDGSYAYQSHPRKNYAKALLKVVPFNNYSGSYTASSMKVYTYINGKPDTNARTTDKRTGYVVDNNSIFFYAGLINEDMDKDMRKKYKINVHFKEDGTLDMKQDDPSNEMEFELIGTPTYSSTSVMDATRPYLERRYVQIMFEYDFQDFTYGGSGTEVIPIKYRVAGSMTLLRNINTQIPDEDQQIEW
glycan array binding signal (z-score) [1]: -0.601
glycan array binding signal (z-score) [2]: -0.087
glycan array binding signal (z-score) [3]: 0.241
glycan array binding signal (z-score) [4]: -0.515
glycan array binding signal (z-score) [5]: -0.323
glycan array binding signal (z-score) [6]: -0.388
glycan array binding signal (z-score) [7]: 0.15
glycan array binding signal (z-score) (Fuc(a1-4)GlcNAc): 2.58
glycan array binding signal (z-score) (Gal(a1-3)Gal): 0.449
glycan array binding signal (z-score) [8]: 3.88
glycan array binding signal (z-score) [9]: -0.129
glycan array binding signal (z-score) [10]: -0.548
glycan array binding signal (z-score) [11]: -0.425
glycan array binding signal (z-score) [12]: -0.534
glycan array binding signal (z-score) [13]: 2.8
glycan array binding signal (z-score) [14]: 2.57
glycan array binding signal (z-score) [15]: 2.24
glycan array binding signal (z-score) [16]: 7.12
glycan array binding signal (z-score) [17]: 1.84
glycan array binding signal (z-score) [18]: 0.658
glycan array binding signal (z-score) [19]: 6.94
glycan array binding signal (z-score) [20]: 0.182
glycan array binding signal (z-score) (Gal3S(b1-4)Glc6S): -0.337
glycan array binding signal (z-score) (Gal6S(b1-4)GlcNAc): 1.87
glycan array binding signal (z-score) (Gal6S(b1-4)GlcNAc6S): -0.252
